According to PubChem BioAssay (NCI):
This is part of a sample that, as a whole, favours compounds with a hit. Of some 79,000 tested, about 15% had one in any assay. Unmarked numbers belong to inactive results. Active and inactive are the calls of the source. Cut-off read from the data, not from the text of the source: active = growth inhibition above about 70%; inactive = the rest.

Tests used:
[1] = NCI Yeast Anticancer Drug Screen. Data for the rad50 strain (AID 155);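 note: 0% = growth of vehicle-only cultures of the same strain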; conditions: S. cerevisiae rad50 strain growth inhibition; at 50.0 µM; active compounds read high
Method in brief: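 Yeast carrying a defined DNA repair defect were exposed to test compounds, and growth was compared with vehicle-treated controls to give percent inhibition.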

[2] = NCI Yeast Anticancer Drug Screen. Data for the mec2-1 strain (AID 157); conditions: S. cerevisiae mec2-1 strain, at 50.0 µM, active compounds read high
Method in brief: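 Growth inhibition is read against vehicle-treated controls after compound exposure of the mec2-1 yeast strain, which is defective in DNA damage repair or cell cycle control.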

[3] = NCI Yeast Anticancer Drug Screen. Data for the sgs1 mgt1 strain (AID 161);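 note: 0% = growth of cultures given vehicle only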; conditions: S. cerevisiae sgs1 mgt1 strain, at 50.0 µM, active compounds read high
Method in brief: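 Compounds are added to genetically altered yeast, and growth is compared with cultures given vehicle alone to give percent inhibition.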

[4] = NCI Yeast Anticancer Drug Screen. Data for the cln2 rad14 strain (AID 165);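 note: 0% = growth equal to vehicle treated cultures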; conditions: S. cerevisiae cln2 rad14 strain, at 50.0 µM, active compounds read high
Method in brief: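 Growth inhibition, relative to vehicle-treated controls, is the read-out. The test organism is a yeast strain with defined genetic alterations, cln2 rad14.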

[5] = NCI Yeast Anticancer Drug Screen. Data for the bub3 strain (AID 167); conditions: S. cerevisiae bub3 mutant strain, at 50.0 µM, active compounds read high
Method in brief: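 Compounds were applied to a genetically altered yeast strain carrying a cell-cycle control defect. Growth inhibition was scored against vehicle-treated controls.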

[6] = NCI Yeast Anticancer Drug Screen. Data for the mlh1 rad18 strain (AID 175); conditions: S. cerevisiae mlh1 rad18 strain growth inhibition; at 50.0 µM; active compounds read high
Method in brief: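 Cells of a genetically altered yeast strain, deficient in DNA damage repair, were treated with compound. Their growth was then compared with that of vehicle-treated cultures to give inhibition.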

Row | Compound | growth inhibition [1] [%] | growth inhibition [2] | growth inhibition [3] [%] | growth inhibition [4] | growth inhibition [5] | growth inhibition [6] [%]
1 | COCCCC(O)CNC(C)C (configuration not stated) | -11.2 | 7.1% | -16.4 | -18.2% | 0.95% | -5.95
2 | CCOC(=O)c1cnc(SC)nc1Nc1cccc(Cl)c1Cl | 1.15 | 99% (active) | 35.9 | 98.1% (active) | 98.8% (active) | 25.1
3 | Cc1cnoc1/N=C1\C=C(Nc2oncc2C)C(=O)c2ccccc21 | -14.7 | -6.55% | -31.9 | 2.9% | -17.3% | -8.85
4 | Cc1cc(Cl)ccc1NC(=O)NC(C)(C)COC(=O)Nc1cccc(Cl)c1 | 26 | -7.3% | 23.4 | 9.15% | 16.1% | 27.9
5 | CCOC(=O)c1ccc2c(c1)C(C)(SC)C(=O)N2 (configuration not stated) | -12.7 | 0.7% | -2.85 | 4.65% | -6.55% | -1.35
6 | COc1cccc(NC(=O)C(=O)C(C(=O)c2ccccc2F)C2OC(=O)c3ccccc32)c1 (configuration not stated) | 15.6 | 0.95% | 35.5 | 18.9% | 7.85% | 3.85
7 | CNC(=O)c1ccccc1C(O)c1ccc(C)cc1 (configuration not stated) | 7.65 | -6.3% | 17.6 | 23.4% | 37.6% | 20.6
8 | CC(=O)NN | -5.25 | 0.45% | -0.8 | -1.65% | 11.5% | -16.1
9 | CCCCCCCCCCCCCCCCS(=O)(=O)N/N=C/c1ccccc1O | 25.9 | 26.2% | 30.2 | 18.2% | 6.2% | 20.2
10 | NC(=O)N(CCO)/N=C/c1ccc([N+](=O)[O-])o1 | 42.3 | 15.7% | 54.8 | 17.9% | 33.6% | 59.9
11 | O=C(/C=C\c1ccccc1Cl)/C=C/c1ccccc1Cl | 11.2 | 2.75% | -4.6 | -42.3% | -0.35% | 11.8
12 | CCC(Cc1cnc2nc(N)nc(N)c2n1)c1ccc(C(=O)NC(CCC(=O)O)C(=O)O)cc1 (configuration not stated) | -9.3 | 18.9% | 1.8 | -12.2% | -22.8% | -14.5
13 | Cc1ccc(NC(=S)N(CCC#N)C2CCCCC2)cc1 | -7.6 | -10.1% | 16.2 | 6.95% | 6.3% | 0.85
14 | O=C1C2=C(CCC2)C(=O)N1c1ccc(N2C(=O)C3=C(CCC3)C2=O)cc1 | -12.6 | -4.55% | -16.2 | -15.4% | -10.6% | -13.2
15 | Nc1nc(CCC(=O)Nc2cccc(C(F)(F)F)c2)cc(-c2ccc3ccccc3c2)n1 | -8.3 | -23.5% | -77.7 | -10.2% | -5.5% | -31.6
16 | C[C@]12CCC(=O)C=C1CC[C@@H]1[C@@H]2CC[C@@]2(C)[C@H]1CC[C@]2(O)C(=O)CCC#N | -23.1 | -2.6% | 17.1 | -33.4% | -16.8% | 13.2
17 | COc1ccc(Br)cc1C=Nc1ccccc1 | 14.9 | 3.05% | 19.2 | -8.05% | 9.05% | 4.85
18 | CCCC(C)OS(=O)(=O)c1ccc(C)cc1 (configuration not stated) | 13 | -6.55% | 0.75 | -36.5% | 8.85% | 5.05
19 | NC(N)=NCCCCC(=O)Nc1ccc(S(N)(=O)=O)cc1 | 6.15 | -0.65% | -13.2 | -6.15% | -3.75% | -19.2
20 | COC(=O)/C=C(/C(=O)OC)C1(C)c2cc(C(=O)OC)c(C(=O)OC)c(N)c2C(=N)N1c1ccccc1 (configuration not stated) | -3.75 | 25.9% | 1 | -12.4% | -5.15% | -0.9
21 | CCCCCCCCCCCC(=O)CCCCCCCCCCC | 4 | 2.2% | 2.75 | -33.9% | -4.15% | -2.7

Row | Compound | growth inhibition [1] [%] | growth inhibition [2] | growth inhibition [3] [%] | growth inhibition [4] | growth inhibition [5] | growth inhibition [6] [%]
22 | CN(C)C=Nc1ccn(CCO)c(=O)n1 | 21.6 | -16.9% | 23.6 | 19.1% | 21.9% | 33.2
23 | O=S1(=O)c2ccccc2N2CCCc3cc(Cl)cc1c32 | -49.9 | -23.1% | -41.7 | -3.35% | -8.9% | -4.15
24 | O=S(=O)(c1ccccc1)N1CCCN(S(=O)(=O)c2ccccc2)CC1 | -11.9 | -0.45% | 2.15 | 3.1% | 3.35% | 0.7
25 | Nc1nc(N)c(N=Nc2cc(Cl)c([N+](=O)[O-])cc2Cl)c(=O)[nH]1 | 13.2 | -3.75% | -10.9 | -7.15% | -1.35% | -11.1
26 | CCCCC/C(C)=C\C(=O)O | 8.95 | 9.4% | 7.25 | -14.2% | -2.4% | 5.35
27 | O=C(Nc1ccccc1)Sc1nc2ccccc2s1 | 24.5 | 17.8% | 45.5 | 13.7% | 53.9% | 27.6
28 | N#C/C(=C\c1ccc(C#N)cc1)C(=O)O | -16.6 | -3.1% | -30 | 2.75% | -14.4% | 9.55
29 | O=C(O)CCC(NC(=O)c1ccc(Nc2nc3ccccc3nc2C(=O)O)cc1)C(=O)O (configuration not stated) | -2 | -11.2% | -6.15 | 3% | 0% | 0.65
30 | O=S(=O)(O)c1ccc(S)cc1 | 2.7 | 1.55% | 16.7 | -6.5% | -31% | 1.6
31 | CC(=O)OC1C(=O)C2C(CC=C3CC(O)CC(O)C32C)C2CCC(C(C)C3CC(C)C(C)(C)O3)C12C (configuration not stated) | -31.3 | -5.15% | -29.8 | -10.4% | -10.8% | -25.6
32 | CC(Br)CNC(=O)c1ccc([N+](=O)[O-])cc1 (configuration not stated) | -0.65 | 17.3% | 3.6 | -4.35% | 9.75% | 13.3
33 | Cn1ccc(=O)n(C)c1=O | -8.15 | -10.8% | 2 | 5.15% | 5.05% | 2.25
34 | CC(=O)OCC(OC(C)=O)C(OC(C)=O)C(OC(C)=O)C(OC(C)=O)c1cnn(-c2ccccc2)n1 (configuration not stated) | 15.9 | -1.85% | 11.6 | 32.1% | 6.05% | -10.6
35 | C=C1C(=O)O[C@@H]2C[C@]3(C)[C@@H](C[C@H]12)[C@](C)(O)CC[C@@H]3O | 5.65 | -10.1% | 1.5 | -37.5% | 7.5% | 0.3
36 | N#C/C1=C(\N)CCSSSC1 | 30.8 | 25.9% | 17.4 | 21.3% | 9.5% | -0.2
37 | OCC(O)C(O)C(O)C(O)C(O)C(O)CO (configuration not stated) | 1.8 | 3.65% | 7.35 | 5.75% | -1.2% | 3.35
38 | COc1ccccc1C(=O)NO | -14.1 | -27.2% | -22.9 | 8.05% | -14.2% | -7.55
39 | c1cc[n+](-c2nc3ccccc3[n-]2)cc1 | 2.75 | -7% | 6.25 | -18.5% | -13.8% | 3.5
40 | CCCC[Si](C)(C)CCCC | -6.35 | -5.95% | -24.9 | -11.2% | -2.1% | -5.3
41 | Cc1cc(O)c(C(c2ccc3c(c2)OCO3)c2c(O)cc(C)[nH]c2=O)c(=O)[nH]1 | 31.1 | 17.2% | -4.35 | -1.1% | 0% | -34
42 | Nc1ccc(S(=O)(=O)O)cc1 | -20.6 | 3.85% | 2.35 | -29.3% | -6.75% | -2.55
